High-throughput results deposited in PubChem BioAssay by several laboratories.
BoNT F protease = inhibitors of Botulinum neurotoxin F light chain protease | Multiplex microsphere protease cleavage assay, flow cytometry | inhibition, % at 10 µM | 360,000 compounds, 0.22% hits; in the data active = inhibition above about 35%, passing the limit was not always enough; inconclusive = no clear call, values can overlap the other calls
Anthrax LF inh2 = inhibitors of Bacillus anthracis lethal factor protease; inhibition, % at 10 µM; multiplex microsphere protease cleavage assay, LF; 360,000 compounds, 0.12% hits
BoNT-A LC inh2 = inhibitors of Botulinum neurotoxin A light chain protease. multiplex microsphere protease substrate cleavage, flow cytometry. inhibition, % at 10 µM. 360,000 compounds, 0.17% hits. AID 588499
Vc quorum ag = induces V. cholerae light production without autoinducers; V. cholerae BH1578 lux reporter, luminescence, 6 h; activation, % at 18.7 µM; 350,000 compounds, 0.16% hits; AID 588436; in the data active = activation mostly above about 9.7%, no sharp cut-off; inconclusive = no clear call, values can overlap the other calls; inactive = mostly below about 3.7%
BJeLR viability = BJeLR cell viability loss; inhibition, % (no concentration beside the values); BJeLR (HRASV12) viability, CellTiter-Glo ATP luminescence, 48 h; 300,000 compounds, 0.17% hits; AID 1554; in the data active = inhibition above about 50%; inconclusive = no clear call, values can overlap the other calls
Bead autofluor = compound fluorescence in toxin protease inhibitor counterscreen; compound autofluorescence counterscreen, microsphere flow cytometry; active compounds read high; fluorescence intensity (no concentration beside the values); 360,000 compounds, 3.1% hits; in the data active = fluorescence intensity above about 16000; inconclusive = no clear call, values can overlap the other calls
Numbers stand for hits; 0 = inactive; ? = inconclusive; - = no result shown. Sampled rows, rich in hits. Any-hit rate of the full collection: about 3.7%. Rule as the data show it, unless noted: active = inhibition above about 30%; inconclusive = no clear call, values can overlap the other calls; inactive = below that.

SMILES	BoNT F protease	Anthrax LF inh2	BoNT-A LC inh2	Vc quorum ag	BJeLR viability	Bead autofluor
CC1(C(=O)NS(C)(=O)=O)CCN1C(=O)C/C=C/c1ccccc1 (stereo not given)	0	0	0	0	-	0
CS(=O)(=O)Nc1ccc(C(=O)N2CCN(c3ccccc3)CC2)cc1	0	0	0	0	0	22316
O=C(COC(=O)c1cnc(Cl)c(Cl)c1)NC1CCCC1	0	0	0	0	-	0
O=C1CCCC/C1=C/Nc1ccc2c(c1)OCO2	0	0	0	0	0	16302
CN(C)C(CNC(=O)c1ccc(NS(=O)(=O)c2ccc(F)cc2)cc1)c1ccco1 (stereo not given)	0	0	0	0	0	36456
CCc1ccc(C(=O)/C=C/c2ccc([N+](=O)[O-])o2)cc1	0	0	0	0	59	0
Cc1ccc2nc(NC(=O)CCNS(=O)(=O)c3ccc(Br)s3)sc2c1	0	0	0	0	0	23058
Cn1c(Cn2cnc3ccccc32)nc2ccccc21	0	0	0	0	0	0
COc1ccc(OC(=O)CCCN2C(=O)c3ccccc3C2=O)cc1	0	0	0	0	0	24000
O=C(CSCc1ccccc1)NCc1ccc2c(c1)OCO2	0	0	0	0	0	0
O=C1CC(N2CCN(c3ccc(Cl)c(Cl)c3)CC2)C(=O)N1 (stereo not given)	0	0	0	0	0	21082
CC1OC(OC2CC(O)C3(CO)C4C(O)CC5(C)C(C6=CC(=O)OC6)CCC5(O)C4CCC3(O)C2)C(O)C(O)C1O (stereo not given)	0	0	0	0	-	0
CCn1c(COc2ccc(=O)n(-c3ccccc3)n2)nnc1SCc1ccc(OC)cc1	0	0	0	0	0	0
NC(=O)c1sc2nc(-c3ccccc3)ccc2c1N	0	0	0	0	0	0
Cc1cc(C)nc(N/C(=N\S(=O)(=O)Cc2ccccc2)Nc2cccc(Cl)c2C)n1	0	0	0	0	0	21814
Cc1ccc(S(=O)(=O)c2c(N)n(CCC(C)C)c3nc4ccccc4nc23)cc1	0	0	0	0	0	22605
Cc1ccc(S(=O)(=O)N2CCN(S(=O)(=O)N(C)C)CC2)cc1	0	0	0	0	0	0
C[C@H](CO)N1C[C@H](C)[C@@H](CN(C)C(=O)Nc2ccccc2)Oc2ncc(-c3ccc(C#N)cc3)cc2C1=O	0	0	0	0	-	0
CC1(C(=O)Nc2cnc3ccccc3c2)CCN1Cc1ccc(-c2ccccc2)o1 (stereo not given)	0	0	0	0	-	0
Cc1ccccc1OCc1nc2ccc(S(=O)(=O)N3CCOCC3)cc2[nH]1	0	0	0	0	-	22238
Cc1ccsc1C=Nc1ccc(O)cc1	0	0	0	0	0	16460
CC(C)C(C(=O)Nc1ccc2c(c1)OCCO2)N1C(=O)c2ccccc2C1=O (stereo not given)	0	0	0	0	0	0
CC1(C(=O)NS(=O)(=O)c2ccc3c(c2)CCO3)CCN1C(=O)Cc1ccc(-c2ccccc2)cc1 (stereo not given)	0	0	0	0	-	0
CCOC(=O)c1cc2ccccc2n1C1CCN(C)CC1	0	0	0	-	-	0
COC(=O)CCCCNC(=O)Nc1ccccc1	0	0	0	0	0	0
SMILES	BoNT F protease	Anthrax LF inh2	BoNT-A LC inh2	Vc quorum ag	BJeLR viability	Bead autofluor
C=CCC(C(=O)OC)(C(=O)OC)c1ccc([N+](=O)[O-])cc1[N+](=O)[O-]	0	0	0	0	0	0
COc1ccc(NC(=O)CCCC(=O)OCC(F)(F)C(F)F)cc1	0	0	0	0	0	0
O=c1c2cc(N3CCOCC3)ccc2[nH]c(=S)n1Cc1ccc(Cl)cc1	0	0	0	0	0	16514
COc1ccc(OC)c(C2SCCN2S(C)(=O)=O)c1 (stereo not given)	0	0	0	0	0	22914
CCc1nc2c(OCCC3CCCCC3)cccn2c1N(C=O)Cc1ccccc1	0	0	0	0	-	0
CCNC(=O)C1(C)CCN(C(=O)c2cc(OC)c(OC)c(OC)c2)C1 (stereo not given)	0	0	0	0	-	0
CCC(C)NC(=O)CN1C(=O)c2cccc3cccc1c23 (stereo not given)	0	0	0	0	0	0
COc1ccc2ccccc2c1C1CC(=O)N2CN(C)CSC2=C1C#N (stereo not given)	0	0	?	0	0	20088
O=c1sc(Nc2ccccc2)nc2ccsc12	0	0	?	0	0	19370
COc1cc(C(=O)N(C)C2CCCCC2)cc(OC)c1OC	0	0	0	0	-	0
COCCCNC(=O)/C=C/c1cccc(Cl)c1	0	0	0	0	0	20665
CCCCC1CC1C(=O)Nc1ccc(OC)c(OC)c1 (stereo not given)	0	0	0	0	0	16567
O=c1c2ccccc2nc2sc(Nc3ccc(F)cc3)nn12	0	0	0	0	-	0
O=C(CN1C(=O)COc2ccccc21)N1CCc2ccccc21	0	0	0	0	0	0
CCCSc1nc(N)c(C#N)c(-c2ccc(C)cc2)c1C#N	0	0	0	0	0	0
Cn1c(=O)c2c(nc(CN3CCN(C(=O)c4ccco4)CC3)n2Cc2ccccc2)n(C)c1=O	0	0	0	0	0	0
Cc1cc2cc(CNC(=O)C3CC3)ccc2n1C	0	0	0	0	0	0
O=C(N/N=C/c1ccc(Cl)cc1Cl)c1cccc(F)c1	0	0	0	0	0	22364
CCc1nc(SCCO)c2oc3ccccc3c2n1	0	0	0	0	0	0
CCOC1=C2CN(S(=O)(=O)c3ccc(C)cc3)[C@@H](c3ccccc3)C[C@H]2[C@H]2C(=O)N(c3ccccc3)C(=O)[C@H]2C1	0	0	0	-	-	0
CC(C)c1ccc(OCCCCN2CCCCC2)cc1	0	0	0	0	0	0
Cc1ccc(NS(=O)(=O)c2ccc(CCC(=O)NC3CC3)cc2)cc1	0	0	0	0	0	23092
O=C(NCc1ccc(F)cc1)c1noc2c1CCCC2	0	0	0	0	0	19451
O=C(NCc1ccccc1Cl)c1ccc2sc([C@@H]3O[C@H](CO)[C@H](O)[C@H](O)[C@H]3O)nc2c1	0	0	0	0	-	0
CCOC(=O)Cn1c(=O)oc2cc(S(=O)(=O)Nc3cc(OCC)ccc3OCC)ccc21	0	0	?	0	-	16486
SMILES	BoNT F protease	Anthrax LF inh2	BoNT-A LC inh2	Vc quorum ag	BJeLR viability	Bead autofluor
COc1ccccc1NC(=O)c1oc2ccccc2c1NC(=O)c1cc(OC)c(OC)c(OC)c1	0	0	0	0	0	0
O=C(CSc1ccccc1)Nc1ccc(-c2nc3ccccc3[nH]2)cc1	0	0	0	0	0	0
CS(=O)(=O)N1CCN(C(=O)c2ccccc2)C1	0	0	0	0	0	16660
CC(=O)Nc1ccc(NC(=O)CSc2nccn2Cc2ccccc2)cc1	0	0	0	0	0	20023
Cc1ccc(-c2nnc(SCC(=O)Nc3ccccc3F)o2)cc1	0	0	0	0	56	0
COC(=O)Nc1ccc2c(c1)N(C(=O)CCN1CCN3CCCC3C1)c1ccccc1S2 (stereo not given)	0	0	?	0	0	23102
